# Screening data: PubChem, National Center for Advancing Translational Sciences (NCATS)
# Most compounds without a hit are left out; they make up all but 22% or so of the library.
# Cycloheximide cs – affects cycloheximide protein synthesis inhibition readout, counter-screen; cell reporter, cycloheximide protein synthesis inhibition counterscreen; max response, %; 12% of 300,000 active; in the data active = max response mostly above about 13%, no sharp cut-off; inactive = mostly below about 14%; note: read at 38.3 µM for the half of the compounds with a filed dose; 0% is about no effect
# Pf growth 96h – P. falciparum growth inhibition at 96 hours; P. falciparum luciferase reporter growth, 96 h; Potency, µM (top dose mostly 28.7 µM), without a hit: at the highest dose activity change, negative = inhibition, usual class: inhibitors; 6.9% of 320,000 active; note: potency is the fitted concentration of half-maximal effect; % is set by controls: 0 for no effect and ±100 for the full control effect
#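 Delayed-death screen, second-generation endpoint: infected erythrocytes, 2% hematocrit, 0.05% parasitemia final; 96 hours at 37 C, 5% CO2; luciferase detection reagent; luminescence decrease equals reduced growth.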
# Pf growth 48h – inhibits P. falciparum growth in the first generation, 48 h; P. falciparum luciferase growth in erythrocytes, 48 h; Potency, µM (highest dose often 28.7 µM), inactives show top-dose activity change, negative = inhibition, most hits filed as inhibitors; 5.9% of 310,000 active; note: potency is the fitted concentration of half-maximal effect; % is set by controls: 0 for no effect and ±100 for the full control effect
#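 Cell-based growth assay: transgenic P. falciparum expressing firefly luciferase, cultured in red cells within RPMI 1640 containing 0.5% w/v Albumax, 24 mM bicarbonate and gentamycin. A drop in luciferase activity indicates inhibition.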
# LmPK inh – blocks Leishmania mexicana pyruvate kinase activity. Q27686. purified LmPK, Kinase-Glo ATP luminescence, 1 h. Potency, µM (doses to about 57.5 µM), without a hit: top-dose activity change, negative = inhibition, usual class: inhibitors. 0.37% of 290,000 active. AID 1721; note: potency is the fitted concentration of half-maximal effect; % is set by controls: 0 for no effect and ±100 for the full control effect
# Target sequence (Q27686 whole entry, looked up): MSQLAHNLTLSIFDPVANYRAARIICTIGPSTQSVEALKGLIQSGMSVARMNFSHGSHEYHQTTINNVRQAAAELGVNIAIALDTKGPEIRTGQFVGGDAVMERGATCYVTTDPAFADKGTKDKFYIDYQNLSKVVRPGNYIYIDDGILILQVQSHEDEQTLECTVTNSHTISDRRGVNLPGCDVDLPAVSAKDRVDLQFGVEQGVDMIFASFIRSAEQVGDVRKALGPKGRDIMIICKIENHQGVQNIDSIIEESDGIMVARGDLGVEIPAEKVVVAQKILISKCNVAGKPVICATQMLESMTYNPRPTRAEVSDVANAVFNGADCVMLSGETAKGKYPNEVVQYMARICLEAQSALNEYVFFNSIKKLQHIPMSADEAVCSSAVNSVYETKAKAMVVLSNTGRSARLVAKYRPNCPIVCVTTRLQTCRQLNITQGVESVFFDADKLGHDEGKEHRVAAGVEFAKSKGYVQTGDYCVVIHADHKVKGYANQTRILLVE
#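 qHTS format; LmPK 0.1 nM; substrates PEP 0.5 mM and ADP 0.1 mM. One-hour room-temperature incubation, then coupled luciferase luminescence; 0.5 nM enzyme wells mark activation.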
# Shiga toxin inh – inhibitors of Shiga toxin in Vero cells | Vero cells, Shiga toxin protein synthesis inhibition reporter | inhibition, % at 38.7 µM | 9.2% of 290,000 active | AID 2315; in the data active = inhibition mostly above about 28%, no sharp cut-off; inactive = mostly below about 43%; note: 0% is about no effect
# Starred values were filed as active, the others as inactive; ? = inconclusive; · = no result shown; [ ] = another dose, or the depositor's remark. Unless noted, calls come from the whole dose curve; as a rule, active = well fitted inhibition curve with a large enough effect; inconclusive = small, poorly fitted or top-dose-only effect, or another doubt; inactive = no such curve, though single readings can be large or run the other way.
SMILES,Cycloheximide cs,Pf growth 96h,Pf growth 48h,LmPK inh,Shiga toxin inh
CCc1cccc(C)c1NC(=O)CCCN1C(=O)CN(C)C1=O,·,-25%,-17%,·,·
COc1ccc(N(CC(=O)NCCc2ccc(Cl)cc2)S(=O)(=O)c2c(C)[nH]c(=O)[nH]c2=O)cc1,9,?,-23%,3%,21
O=C(CNC(=O)c1ccc(-c2ccccc2)cc1)OCc1ccc(Br)cc1,39*,0%,33%,0%,68*
COCCN(C(=O)CSc1n[nH]c(-c2ccccc2)n1)c1c(N)n(CC(C)C)c(=O)[nH]c1=O,·,1%,3%,·,·
Cc1cc(NC(=O)c2cc(-c3ccco3)on2)nn1Cc1ccc(Cl)cc1,3,·,6.6µM*,6%,-1
CSCCC(NC(=O)c1ccco1)C(=O)N1CCN(c2ccccc2O)CC1 (configuration not stated),·,-26%,?,·,·
S=C(NCCc1ccccc1)Nc1cccc2cnccc12,4,4%,-2%,4%,17
CCC(=Nc1ccc(OC)cc1OC)c1c(O)n(C2CCCCC2)c(=O)[nH]c1=O,-4,?,7.4µM*,-1%,-12
COc1ccc2nc(NC(=O)c3ccccc3-c3ccccc3C(=O)O)sc2c1,11,?,7%,-4%,13
Clc1ccc(-c2noc(CCCOc3ccccc3)n2)cc1,8,0%,7%,-2%,6
CCOc1cc(C=C(C#N)C#N)ccc1Oc1ccc([N+](=O)[O-])cn1,-2,6%,1%,-1%,16
Cc1ccc(S(=O)(=O)Nc2ccccc2C(=O)N2CCN(C)CC2)cc1,16,46%,23%,2%,-8
c1ccc(-c2nc3nc4ccccc4nc3n2Cc2ccco2)cc1,82*,-3%,-35%,-7%,137*
COc1ccc(C(=O)Nc2ccc3[nH]ncc3c2)cc1,19*,133%,158%,-5%,53*
Cc1nnc2n(Cc3ccccc3)c(=O)c3c4c(sc3n12)CN(Cc1ccccc1)CC4,-2,15%,?,4%,-16
N#Cc1c2n(c(=S)n(-c3ccc(OC(F)F)cc3)c1=O)CCCCC2,-5,?,-21%,8%,20
O=C(Nc1ccc(N2CCOCC2)cc1)c1ccc(Cl)nc1,-1,·,3%,-11%,-13
N#C/C(=C\c1cc(O)c(O)c(O)c1)C(N)=O,-2,?,10µM*,4%,-8
COc1cc(NS(=O)(=O)c2ccc(N)cc2)nc(OC)n1,-3,0%,-7%,8%,6
O=C(c1ccc([N+](=O)[O-])o1)N1CCN(Cc2ccccc2)CC1,-3,?,?,-6%,-5
Cc1ccc(NC(=O)NNC(=O)c2ccccc2)cc1,22*,2%,71%,-2%,44*
CC(C)COc1ccc(C(=O)OCCN2CCCCC2)cc1,10,32%,8%,2%,37*
Cc1occc1C(=O)Nc1nnc(-c2cccs2)s1,34*,62%,66%,-8%,107*
CCC1CCCCN1CCN1C(=O)C2C(C(=O)Nc3cccc(OC)c3)C3C=CC2(O3)C1C(=O)NC1CCCCC1 (configuration not stated),-6,-17%,8.3µM*,-4%,11
COc1cc(/C=C/c2cc(C(=O)O)c3ccccc3n2)ccc1OC(F)F,1,408%,105%,3%,12
SMILES,Cycloheximide cs,Pf growth 96h,Pf growth 48h,LmPK inh,Shiga toxin inh
O=C(N/N=C/c1ccccc1OCc1ccccc1)c1cccnc1,13*,44%,3%,0%,8
CC(=O)Nc1ccc(NC(=O)/C=C/c2ccccc2)cc1,25*,252%,?,1%,33*
Cn1c(=O)c2c(nc(N3CCc4ccccc4C3)n2Cc2ccccc2F)n(C)c1=O,-3,-22%,13µM*,3%,1
COc1cc(NC(=O)c2cc(C(C)C)on2)cc(OC)c1OC,-2,?,·,-3%,-4
c1cn2c(NC3CCCC3)c(-c3ccc(N4CCOCC4)cc3)nc2cn1,20,-2%,·,-6%,69
Cc1ccccc1C(=O)NC1CCN(CC(=O)NC2CCCCC2)CC1,0,-9%,5%,0%,-5
Cc1cccc(N=C/C(C(=O)C(F)(F)F)=C(\O)c2ccco2)c1,-1,39%,24%,-5%,-5
CCOc1ccccc1OCCCC(=O)Nc1ccc(Cl)c(S(=O)(=O)N2CCOCC2)c1,·,7.4µM*,9.3µM*,·,·
O=C(N/N=C/c1ccncc1)c1ccc(OCc2ccccc2)cc1,1,?,?,0%,25
Cc1nn(C)c(C(=O)N/N=C/c2cccc(Oc3ccccc3)c2)c1Br,-2,11%,-6%,2%,7
CCN(C(=O)c1cnc(OC)cc1C(F)(F)F)c1ccc(Cl)cc1Cl,5,0%,-1%,2%,21
Cc1ccc(CNc2nc3ccccc3n2C)cc1,23*,6%,171%,-12%,27
COc1cc(-c2nc(-c3ccc4c(c3)-c3ccccc3S4(=O)=O)c(-c3ccccc3)[nH]2)cc(OC)c1O,22*,·,·,-1%,20
CC(C)(C)c1ccc(C(=O)c2c[nH]c(C(=O)NCC3CCCO3)c2)cc1 (configuration not stated),22*,?,?,8%,22
Cc1oc(-c2cccc(Cl)c2)nc1CS(=O)(=O)CC(=O)NCc1ccco1,6,25%,19%,-1%,7
CCS(=O)(=O)c1nc(S(=O)(=O)c2ccc(C)cc2)c(N2CCC3(CC2)OCCO3)s1,8,31%,-13%,1%,-1
Cc1nn(-c2ccccc2)c(Cl)c1C(=O)NCC(=O)O,-1,?,7%,4%,-23
O=S(=O)(NC1c2cccc3cccc(c23)C1Sc1ncccn1)c1ccccc1 (configuration not stated),-3,?,?,-1%,-14
CC(C)N=C(NC#N)SCc1ccc(Br)cc1,-1,13µM*,?,6%,-4
OC1(c2ccc(Cl)cc2)CCN(Cc2cn[nH]c2-c2ccc(F)cc2)CC1,-2,?,13µM*,1%,-5
S=C(N/N=C/c1ccco1)NC1CC2CCC1C2 (configuration not stated),44*,5.2µM*,·,-1%,73*
COc1cc(/C=C2\SC(=S)N(NC(=O)c3ccccc3OC)C2=O)ccc1O,17*,24%,-3%,-12%,26
COc1ccc(C)cc1S(=O)(=O)Nc1cccc(-c2cn3cccnc3n2)c1,-7,8%,?,0%,-7
COc1ncnc2c1oc1ccccc12,48*,4.7µM*,128%,-5%,112*
CC(=O)Nc1ccc(SCC(=O)c2c(N)n(Cc3ccccc3)c(=O)n(C)c2=O)cc1,-1,?,42%,6%,-5
COc1ccc(CN=Cc2[nH]c3ccc(Br)c(Cl)c3c2O)cc1,-5,?,3.7µM*,-7%,-2
CCCCN(CCCC)S(=O)(=O)c1ccc(NC(=O)Cc2cccs2)cc1,35*,·,?,10%,27
CCOC(=O)C1(Cc2cccc(F)c2)CCN(C2CCOCC2)CC1,6,-3%,0%,9%,-11
O=C(CSc1ccccc1)N1CCN(c2ccccc2)CC1,17,?,14%,-1%,85*
CCCSc1ccc([C@@H]2[C@H]3C(=O)N(CC)C(=O)[C@H]3[C@]3(C(=O)OC)CCCCN23)cc1,·,7.4µM*,13µM*,·,·
